Source: PubChem (National Center for Advancing Translational Sciences (NCATS))
GCN5L2 inh = qHTS Assay for Inhibitors of GCN5L2; Histone acetyltransferase KAT2A (Homo sapiens), Q92830; GCN5L2 HAT assay, ThioGlo1 CoA-SH fluorescence; Potency, µM (series often up to 58.9 µM), for inactives: top-dose activity change, negative = inhibition, most hits filed as inhibitors; actives 0.21% (n = 390,000); note: potency is the fitted concentration of half-maximal effect
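Enzyme at 20nM final was mixed with library compounds for 15 min at room temperature. Peptide H3(1-25) at 75uM, acetyl-CoA at 70uM and ThioGlo1 at 50uM were then added. Plates were read immediately and after 20 min (Ex340nm/Em540nm).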
GLS inhibitor = qHTS for Inhibitors of Glutaminase (GLS); Glutaminase kidney isoform, mitochondrial (Homo sapiens), O94925; GLS enzymatic activity, qHTS titration; Potency, µM (top dose mostly 45.5 µM), without a hit: at the top dose activity change, negative = inhibition, usual class: inhibitors; actives 0.21% (n = 410,000); AID 624170, 2012; note: potency is the fitted concentration of half-maximal effect
Target sequence (O94925 whole entry, looked up, canonical isoform): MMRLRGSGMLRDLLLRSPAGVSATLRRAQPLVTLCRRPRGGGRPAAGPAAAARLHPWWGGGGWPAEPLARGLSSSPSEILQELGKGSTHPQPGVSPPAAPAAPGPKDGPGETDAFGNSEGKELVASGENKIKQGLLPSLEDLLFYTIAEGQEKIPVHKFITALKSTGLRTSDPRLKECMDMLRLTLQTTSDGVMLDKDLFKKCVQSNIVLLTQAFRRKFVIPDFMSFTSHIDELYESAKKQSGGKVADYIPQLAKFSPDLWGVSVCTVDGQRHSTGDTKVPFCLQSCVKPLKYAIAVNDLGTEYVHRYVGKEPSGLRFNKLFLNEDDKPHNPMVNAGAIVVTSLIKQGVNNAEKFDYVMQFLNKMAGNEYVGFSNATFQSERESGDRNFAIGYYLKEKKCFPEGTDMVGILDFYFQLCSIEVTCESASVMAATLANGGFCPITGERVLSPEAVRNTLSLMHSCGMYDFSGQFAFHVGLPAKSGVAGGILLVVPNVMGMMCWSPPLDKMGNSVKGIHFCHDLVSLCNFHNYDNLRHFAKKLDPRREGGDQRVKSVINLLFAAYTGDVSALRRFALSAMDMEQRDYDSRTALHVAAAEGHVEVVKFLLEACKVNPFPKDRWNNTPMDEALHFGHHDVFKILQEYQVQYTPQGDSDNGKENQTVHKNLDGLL
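hKGA in 45 mM KH2PO4 (pH 8.2), 0.02% Tween-20 with compound, then 1mM L-Glutamine (stock as added) plus glutamate oxidase/HRP/Amplex red coupling mix. Fluorescence read initially and after 30 min at RT; signal change reflects glutamate formation.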
VDR inh = Inhibitors of the vitamin D receptor (VDR): qHTS. Vitamin D3 receptor (Homo sapiens), P11473. VDR-SRC2-3 peptide fluorescence polarization, 2 h. Potency, µM, for the others: max response, negative = inhibition, most hits filed as inhibitors. actives 0.93% (n = 400,000); note: potency is the fitted concentration of half-maximal effect
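Fluorescence polarization assay of small-molecule disruption of VDR binding to coregulator peptide SRC2-3. Compounds and controls pin-transferred, then read after 2 h incubation at ambient room temperature.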
PLK1 PBD inh = qHTS for Inhibitors of PLK1-PDB (polo-like kinase 1 - polo-box domain): Primary Screen; actives 2.8% (n = 360,000); Plk1 PBD binding of FITC phosphopeptide, fluorescence polarization; Potency, µM, for inactives: max response, negative = inhibition, usual class: inhibitors; Serine/threonine-protein kinase PLK1 (Homo sapiens), P53350; AID 720504, 2013; note: potency is the fitted concentration of half-maximal effect; series mostly up to about 57 µM; nearly all actives have a fitted effect of over 65% in size
PI4K2A inh = qHTS for small molecular inhibitors of PI4K2A. Phosphatidylinositol 4-kinase type 2-alpha (Homo sapiens), Q9BTU6. purified PI4K2A, ADP-Glo luminescence, 1 h; active compounds read low. activity change, negative = inhibition, % at 76.9 µM. actives 0.13% (n = 420,000); in the data active = activity change below about -50%; inconclusive = mostly about -30% to -49%;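 note: -100% = wells without enzyme as full effect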
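Compounds are screened against recombinant PI4K2A using PI as substrate and ATP, the latter dispensed at 300 microM. Reactions run one hour at ambient temperature before ADP-Glo detection; full inhibition defined by wells lacking enzyme.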
The depositor's hits bear a star; ? = inconclusive; / = no result shown. Most compounds without a hit are left out; they make up all but 3.1% or so of the library. Unless noted, calls come from the whole dose curve; as a rule, active = well fitted curve in the direction sought with a large enough effect; inconclusive = small, poorly fitted or top-dose-only effect, or another doubt; inactive = no such curve, though single readings can be large; an effect the other way counts as inactive or inconclusive. Unless noted, % is set by controls: 0 for no effect and ±100 for the full control effect.

SMILES	GCN5L2 inh	GLS inhibitor	VDR inh	PLK1 PBD inh	PI4K2A inh
CCO/C=C1/C(=O)N(c2ccc(OC)cc2)C(=O)c2ccccc21	-6%	24%	-23%	17µM*	-13
CCC1(C)N=C(c2ccc3c(c2)OCO3)CC(c2ccccc2O)N1 (centres undefined)	-5%	0%	4%	27µM*	2
CC(=O)N[C@@H]1C(O)OC(CO)C(O)C1O (some centres undefined)	0%	-4%	6%	/	/
O=C(CN1C(=O)CSc2ccc(S(=O)(=O)N3CCCC3)cc21)NCc1ccc(F)cc1Cl	-7%	1%	-6%	/	-11
CC(C)N1C(=O)/C(=C\c2nc3ccccc3c(=O)n2-c2ccccc2)c2ccccc21	-9%	-1%	71µM*	-7%	4
C=CCn1c(SCC(=O)Nc2nnc(C)s2)nnc1-c1cccnc1	-4%	-16%	-3%	21µM*	-4
NC(C(=O)O)C(O)c1ccc(O)c(O)c1 (centres undefined)	14µM*	31%	?	/	/
CC(=O)Oc1ccc2nonc2c1OC(C)=O	/	/	1.4µM*	/	/
CCCc1cc(C(N)=O)c(NC(=O)c2ccco2)s1	-5%	8%	-6%	27µM*	-3
COc1ccc(CCn2c3c(c(=O)[nH]c2=S)CN(c2ccccc2)CN3)cc1OC	/	/	-5%	/	/
COc1ccc(NC(=O)CC(C)C)c([N+](=O)[O-])c1	19%	2%	3%	-8%	-3
Cn1c2ccccc2c(=O)c2ccc(NCCc3cccs3)cc21	10µM*	2%	-10%	2%	-17
Cc1cccc(N2CCN(C(=O)c3ccc4nc[nH]c4c3)CC2)c1C	0%	-12%	-10%	-4%	-3
O=C(COC(=O)CC1CC2CCC1C2)Nc1cccc(S(=O)(=O)NC2=NCCCCC2)c1 (centres undefined)	0%	?	?	21µM*	4
CCCOc1cccc(C2c3c(oc4ccc(F)cc4c3=O)C(=O)N2CCc2ccc(OC)cc2)c1 (centres undefined)	-8%	-2%	-8%	/	-3
COc1ccc(C(C)=O)cc1Cn1cnc2c(cnn2C)c1=O	-1%	48%	?	19µM*	0
CCS(=O)(=O)N1CCN(CC(=O)NC2CCCCC2)CC1	-7%	0%	-3%	21µM*	0
CCn1c(Cc2cccs2)nnc1SCC(=O)Nc1ccccc1-c1ccccc1	/	/	/	/	0
c1coc(-c2nc(-c3ccco3)c(-c3ccco3)nc2-c2ccco2)c1	?	13µM*	40µM*	12µM*	?
CN(C)c1ccc2c(-c3ccccc3)c3ccc(=[N+](C)C)cc-3oc2c1	?	/	45µM*	/	/
CCOC(=O)Cn1cc(/C=C/[N+](=O)[O-])c2ccccc21	-3%	-2%	?	?	6
Cn1c(-c2ccccc2)c(CCO)c2ccccc21	-1%	15%	14%	27µM*	1
COC(=O)[C@]12C[C@H](CC(=O)NCc3ccc(C)o3)C(=O)N(Cc3cccc4ccccc34)C1=C[C@H](C(C)(C)C)O[C@@H]2C	/	/	/	/	-5
N#CC1=C(N)SC(N)=C(C#N)C1c1ccc(C(F)(F)F)cc1	-14%	/	/	/	/
COCCCn1c(SCC(=O)NC(C)C)nnc1-c1ccccc1	-3%	25%	-18%	7.5µM*	2
SMILES	GCN5L2 inh	GLS inhibitor	VDR inh	PLK1 PBD inh	PI4K2A inh
COc1cc(C(=S)N2CCOCC2)cc(OC)c1OC(=O)Cc1ccc(F)cc1	-4%	21%	?	7.5µM*	-2
CCCC(=O)OCOC(=O)C1=C(C)NC(C)=C(C(=O)OC)C1c1cccc(Cl)c1Cl (centres undefined)	/	/	/	/	-1
CCOC(=O)Cc1csc(NC(=O)CC)n1	0%	19%	-3%	-8%	1
CC(=O)Nc1ccc(SCC(c2ccccc2)N2CCN(CCc3ccccc3)CCC2=O)cc1 (centres undefined)	/	/	-15%	/	/
Cc1nn(C)c2c1c(C(F)(F)F)cc(=O)n2C(C)C(=O)NCCc1ccc(Cl)cc1 (centres undefined)	-10%	-14%	14%	/	4
COC(=O)C1=C(C)N(Cc2ccc(OC)cc2)C(=O)/C1=C\c1ccco1	?	-3%	-11%	0%	-3
CCOC(=O)[C@@]12CCCC=C1N(CCc1ccc(Cl)cc1)C(=O)[C@H]2CC(=O)NCc1cccc2ccccc12	/	/	/	/	3
CC(C)(c1ccc(O)c([N+](=O)[O-])c1)c1ccc(O)c([N+](=O)[O-])c1	/	11%	17%	-5%	-15
Cc1ccc(S(=O)(=O)Nc2cccc(C(=O)NCC(C)(C)N3CCOCC3)c2)cc1F	-3%	-4%	-11%	0%	-4
CCOC(=O)c1cc(-c2ccccc2)n(-c2cccc(C(=O)N(CC)c3ccccc3)c2)c1C	-5%	-8%	-1%	/	-1
CNC(=S)N1CCC(NC(=O)C23CC4CC(CC(C4)C2)C3)CC1	0%	?	?	8.4µM*	-3
N#C/C(=C\c1ccc(Cl)cc1)c1nc(-c2cc3ccccc3oc2=O)cs1	-13%	-5%	-6%	/	-12
CCCN1CNc2c(c(=O)[nH]c(=S)n2CCc2ccc(OCC)c(OCC)c2)C1	/	/	-5%	/	/
CCCCC(C(=O)NC1CCCC1)N(Cc1ccco1)C(=O)Cn1nnc(-c2ccc(F)cc2)n1 (centres undefined)	-6%	-11%	-17%	24µM*	-15
CC(=O)c1ccc(OCC(=O)N2CCCCC2)cc1	/	-7%	/	/	-4
Cc1cc(Cl)cc2sc(=S)[nH]c12	/	?	?	13µM*	5
CC(=O)NC(C)c1cc(Cl)c2cccnc2c1O (centres undefined)	1%	17%	9%	/	-6
COc1ccc2c(c1)CCCN2C(=O)C1CCCN(S(=O)(=O)c2ccc(Cl)s2)C1 (centres undefined)	/	/	/	/	0
COC(=O)c1cc(NC(=O)Cc2ccc(OC)c(OC)c2)cc(C(=O)OC)c1	26%	55%	?	27µM*	15
Fc1ccc(Cc2nnc(-c3cccs3)o2)cc1	-3%	-11%	-5%	-2%	3
